Screens: PubChem, National Center for Advancing Translational Sciences (NCATS)
AmpC det inh: AmpC beta-lactamase inhibition, detergent assay. 71,000 tested, 0.09% active. Potency, µM (doses to about 28.7 µM), without a hit: top-dose activity change, negative = inhibition. purified AmpC, nitrocefin hydrolysis with detergent. AID 584; active = well fitted curve in the direction sought with a large enough effect; inconclusive = small, poorly fitted or top-dose-only effect; note: % is set by controls: 0 for no effect and ±100 for the full control effect
Target sequence (P00811 whole entry, looked up): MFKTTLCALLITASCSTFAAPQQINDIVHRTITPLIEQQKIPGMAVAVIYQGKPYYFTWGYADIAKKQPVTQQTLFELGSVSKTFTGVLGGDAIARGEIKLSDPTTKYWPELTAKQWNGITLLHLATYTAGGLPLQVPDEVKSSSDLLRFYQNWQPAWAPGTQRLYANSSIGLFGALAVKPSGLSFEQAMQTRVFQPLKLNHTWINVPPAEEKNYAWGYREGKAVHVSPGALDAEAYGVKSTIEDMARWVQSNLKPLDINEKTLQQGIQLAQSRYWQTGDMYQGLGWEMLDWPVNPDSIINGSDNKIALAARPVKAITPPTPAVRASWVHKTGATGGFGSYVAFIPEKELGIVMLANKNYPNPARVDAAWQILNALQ
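E. coli AmpC (5.3 nM) in 20 mM phosphate pH 7.0 with 0.01% Triton X-100, preincubated 15 min RT with compound; nitrocefin (2 uL of 800 uM stock) hydrolysis followed by 480 nm absorbance every 20 s over 4 min.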
LT uptake inh: anthrax lethal toxin internalization inhibition; Potency, µM (titrated, usually from 40 µM), without a hit: at the top dose activity change, negative = inhibition, usual class: inhibitors; AID 912; Cells, anthrax lethal toxin internalization, FRET ratio (460/530); 70,000 tested, 0.67% active; note: % is set by controls: 0 for no effect and ±100 for the full control effect; nearly all actives have a fitted effect of over 50% in size
Prx2 Sm inh: blocks S. mansoni peroxiredoxin 2 enzymatic activity | S. mansoni Prx2 activity coupled to TGR/GSH (TGR is thioredoxin glutathione reductase), NADPH fluorescence loss, qHTS | Potency, µM | 65,000 tested, 0.07% active
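qHTS, coupled TGR/Prx2 format; 15 min compound preincubation at RT; reaction started with H2O2 (2.5 mM aliquot); kinetic NADPH fluorescence decrease, ex 365/em 450 nm.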
AmpC nodet inh: inhibitors of E. coli AmpC beta-lactamase without detergent; P00811; AmpC nitrocefin hydrolysis, absorbance 480 nm, no detergent; Potency, µM (series often up to 28.7 µM), for the others: at the highest dose activity change, negative = inhibition; 71,000 tested, 1.8% active; note: % of control where 0% means no effect
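Enzyme, pH 7.0 phosphate. Compound titrations were pre-incubated with AmpC for 15 min at room temperature before nitrocefin (stock 800 uM) addition; product formation was recorded at 480 nm every 20 s for 4 min.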
An asterisk follows results filed as active; [ ] = dose if it differs, or a comment. Rows were chosen to be rich in hits. Some 2.4% of all compounds tested hit in one or more screens of this group. Unless noted, calls come from the whole dose curve. Potency is the fitted concentration of half-maximal effect.

For O=C(c1ccc(Cl)cc1)c1ccccc1C(=O)N1CCOCC1 the results were AmpC det inh 16.8%, LT uptake inh -6.7%, Prx2 Sm inh >57 and AmpC nodet inh 15.6%.
Cc1c(NC(=O)c2ccc(N3C(=O)C4C5C=CC(C5)C4C3=O)cc2)c(=O)n(-c2ccccc2)n1C (stereo not drawn) was read as AmpC det inh -3.3%, LT uptake inh inconclusive, Prx2 Sm inh >57 and AmpC nodet inh -0.2%.
`CCOC(=O)N1CCN(c2c(N3CCC(N4CCCCC4)CC3)c(=O)c2=O)CC1` gave AmpC det inh 12.0%, LT uptake inh 10.8%, Prx2 Sm inh >57 and AmpC nodet inh 3.98µM*[single pt active].
Cc1nc(C)c(-c2csc(NCc3ccco3)n2)s1 was read as AmpC det inh 1.2%, LT uptake inh -1.6%, Prx2 Sm inh >57 and AmpC nodet inh 8.3%.
For COc1ccc(C(=O)C(CN2CCOCC2)c2ccccc2)cc1F (stereo not drawn) the results were AmpC det inh -2.1%, LT uptake inh 15.8µM*, Prx2 Sm inh >57 and AmpC nodet inh 75.7%.
`Cc1cccc(-c2nc3ccccc3c3nncn23)c1` gave AmpC det inh 2.9%, LT uptake inh -12.4% and AmpC nodet inh 15.7%.
`C=CCn1c2ccccc2c2nnc(SCCCn3c(=O)[nH]c4ccccc43)nc21` gave AmpC det inh -3.5%, LT uptake inh 6.31µM* and AmpC nodet inh 20.6%.
For O=C(Nc1nc(-c2cccs2)c(-c2ccccc2)s1)c1ccco1 the results were AmpC det inh -7.0%, LT uptake inh 12.6µM*, Prx2 Sm inh >57 and AmpC nodet inh -22.2%.
CC(C)C(=O)CP(=O)(O)O was read as AmpC det inh -4.0%[5.75 µM], LT uptake inh 3.1%[8 µM], Prx2 Sm inh >57 and AmpC nodet inh -3.7%[5.75 µM].
For CN(C)c1oc(-c2ccccc2Cl)nc1S(=O)(=O)c1ccccc1 the results were AmpC det inh 10.6%, LT uptake inh -22.1%, Prx2 Sm inh >57 and AmpC nodet inh 3.98µM*[single pt active].
`COc1ccc(NC(=O)CSc2nnc(Cn3c(=O)sc4ccccc43)n2C)cc1` gave AmpC det inh 9.8%, LT uptake inh -5.5%, Prx2 Sm inh >57 and AmpC nodet inh inconclusive.
CCOC(=O)N1CCC(NC(=O)CN2C(=O)CCSc3ccccc32)CC1 was read as AmpC det inh 11.3%, LT uptake inh 3.8%, Prx2 Sm inh >57 and AmpC nodet inh 3.98µM*[single pt active].
`N[C@@H]1C=CC=C(C(=O)O)C1` gave AmpC det inh 1.3%, LT uptake inh 6.7%, Prx2 Sm inh >57 and AmpC nodet inh 12.8%.
Screening Cc1cccc(N)c1C returned AmpC det inh 15.4%, LT uptake inh -7.3% and AmpC nodet inh 7.5%.
Screening CCCC/C=C/C(NC(=O)c1ccccc1)c1ccccc1 (stereo not drawn) returned AmpC det inh -2.1%, LT uptake inh inconclusive, Prx2 Sm inh >57 and AmpC nodet inh -12.7%.
Cc1ccc(C)c2[nH]c(=O)c(CN(CCN3CCCC3)C(=O)Nc3cccc(Cl)c3)cc12 was read as AmpC det inh -2.6%, LT uptake inh 7.94µM*, Prx2 Sm inh >57 and AmpC nodet inh 98.5%.
O=C(O)[C@H]1CCCC[C@@H]1c1c2ccc(=O)c(O)c-2oc2c(O)c(O)ccc12 was read as AmpC det inh -14.5%[5.75 µM], LT uptake inh inconclusive, Prx2 Sm inh >57 and AmpC nodet inh inconclusive.
O=C(Nc1cccc(S(=O)(=O)C(F)F)c1)c1ccc(Cl)c(S(=O)(=O)N2CCOCC2)c1 was read as AmpC det inh 2.4%, LT uptake inh 10µM*, Prx2 Sm inh >57 and AmpC nodet inh -7.1%.
Screening CCOC(=O)C1CCCN(c2c(NCC3CCCO3)c(=O)c2=O)C1 (stereo not drawn) returned AmpC det inh 11.4%, LT uptake inh -6.0%, Prx2 Sm inh >57 and AmpC nodet inh 3.16µM*[single pt active].
Screening COc1cc(NC2c3ccccc3C(=O)N2c2ccc(C)cn2)cc(OC)c1OC (stereo not drawn) returned AmpC det inh 12.9%, LT uptake inh 5.8%, Prx2 Sm inh >57 and AmpC nodet inh 75.8%.
Screening O=C(CCCC1=NS(=O)(=O)c2ccccc2N1)N1CCN(c2ccc(Cl)cc2)CC1 returned AmpC det inh 25.5%, LT uptake inh inconclusive, Prx2 Sm inh >57 and AmpC nodet inh 3.98µM*[single pt active].
`O=C(Nc1cc(Cl)ccc1Cl)c1noc2c1CCCC2` gave AmpC det inh 10.9%, LT uptake inh -15.6%, Prx2 Sm inh >57 and AmpC nodet inh 3.98µM*[single pt active].
For CC[C@H]1[C@@H]2C[C@@H]3[C@@H]4N(C)c5ccccc5[C@@]45C[C@@H]([C@H]2[C@@H]5O)N3[C@@H]1O the results were AmpC det inh -1.3%, LT uptake inh inconclusive, Prx2 Sm inh >57 and AmpC nodet inh 5.9%.
`O=C(NC1CCCc2ccccc21)C1CCN(c2c(N3CCCC3)c(=O)c2=O)CC1` (stereo not drawn) gave AmpC det inh 10.9%, LT uptake inh -4.5%, Prx2 Sm inh >57 and AmpC nodet inh 3.98µM*[single pt active].
`N#Cc1nc(-c2ccc(F)cc2)oc1NCc1cccc2c1OCO2` gave AmpC det inh 8.5%, LT uptake inh inconclusive, Prx2 Sm inh >57 and AmpC nodet inh -22.1%.
For O=C(O)C[C@H]1NCc2cc3ccccc3nc21 the results were AmpC det inh 0.6%[5.75 µM], LT uptake inh 5.6%[8 µM], Prx2 Sm inh >57 and AmpC nodet inh -3.5%[5.75 µM].
O=S(=O)(Cl)c1ccccc1 was read as AmpC det inh 11.6%, LT uptake inh -2.8% and AmpC nodet inh -11.7%.
For CN(C)CCNC(=O)c1ccc(CS(=O)(=O)c2c(Cl)cccc2Cl)o1 the results were AmpC det inh 4.4%, LT uptake inh -21.8%, Prx2 Sm inh >57 and AmpC nodet inh 9.9%.
Screening Cc1nn(-c2nc3ccccc3s2)c(N)c1-c1ccccc1 returned AmpC det inh 0.4%, LT uptake inh 12.6µM*, Prx2 Sm inh >57 and AmpC nodet inh -12.0%.
`CCOC(=O)C1CCCN(C(=O)c2ccc(CS(=O)(=O)c3ccc(C)cc3)o2)C1` (stereo not drawn) gave AmpC det inh 10.8%, LT uptake inh -7.8%, Prx2 Sm inh >57 and AmpC nodet inh 2.51µM*[single pt active].
Screening Cc1nnc(N2C(=O)C(O)=C(C(=O)c3ccco3)C2c2ccc(F)cc2)s1 (stereo not drawn) returned AmpC det inh 11.7%, LT uptake inh -5.0%, Prx2 Sm inh >57 and AmpC nodet inh 3.98µM*[single pt active].
CN(C)c1nc(N2CCCCC2)nc(N2CCCCC2)n1 was read as AmpC det inh 14.3%, LT uptake inh -17.9%, Prx2 Sm inh >57 and AmpC nodet inh 3.98µM*[single pt active].
CCCCC/C=C\C/C=C\C/C=C\C/C=C\CCCC(=O)NCC(=O)O was read as AmpC det inh -4.9%, LT uptake inh 6.1%, Prx2 Sm inh >57 and AmpC nodet inh 145.7%.
